Compound activity deposited in PubChem BioAssay by National Center for Advancing Translational Sciences (NCATS).
Sm TGR block: S. mansoni TGR enzyme inhibition; Q962Y6; purified TGR, DTNB reduction, TNB absorbance 405 nm; Potency, µM (series often up to 114 µM), without a hit: top-dose activity change, negative = inhibition, hits mostly inhibitors; 3% of 360,000 active; AID 485364; note: % is set by controls: 0 for no effect and ±100 for the full control effect; nearly all actives have a fitted effect of over 60% in size
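Kinetic colorimetric format: TGR-catalysed, NADPH-driven DTNB reduction monitored via TNB absorbance. Enzyme dispensed at 20 nM; compound exposure 15 min at room temperature before reaction start.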
Pf growth 96h: P. falciparum growth inhibition at 96 hours; P. falciparum luciferase reporter growth, 96 h; Potency, µM (top dose mostly 28.7 µM), for the others: at the top dose activity change, negative = inhibition, hits mostly inhibitors; 6.9% of 320,000 active; note: % is set by controls: 0 for no effect and ±100 for the full control effect
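Luminescence readout: decreased luciferase signal marks inhibited growth of reporter-expressing P. falciparum in infected red cells (2% hematocrit, 0.05% parasitemia final), exposed to compound two generations (96 h, 37 C, 5% CO2).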
Pf growth 48h: inhibits P. falciparum growth in the first generation, 48 h. 5.9% of 310,000 active. P. falciparum luciferase growth in erythrocytes, 48 h. Potency, µM (titrated, usually from 28.7 µM), inactives show at the top dose activity change, negative = inhibition, actives largely listed as inhibitors; note: % is set by controls: 0 for no effect and ±100 for the full control effect
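Compounds are pin-transferred into medium, infected erythrocytes (2% hematocrit, 0.1% parasitemia final) are added, and plates sit one parasite generation at 37 C in 5% CO2. Detection reagent is then added and luminescence measured.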
SARS PLpro yeast: SARS-CoV PLP inhibition in yeast; S. cerevisiae expressing SARS-CoV PLpro, growth rescue; Potency, µM (titrated, usually from 32.9 µM), for inactives: at the top dose activity, positive = growth rescue, actives largely listed as activators; 0.19% of 330,000 active; calls by dose curve; note: 0% is about no effect; nearly all actives have a fitted effect of over 55% in size
Starred values were filed as active, the others as inactive; ? = inconclusive; · = no result given; [ ] = dose if it differs, or a comment. Shown are actives, neighbours in structure and some others; about 12% of the full set was active somewhere. Unless noted, calls come from the whole dose curve; as a rule, active = well fitted curve in the direction sought with a large enough effect; inconclusive = small, poorly fitted or top-dose-only effect, or another doubt; inactive = no such curve, though single readings can be large; an effect the other way counts as inactive or inconclusive. Potency is the fitted concentration of half-maximal effect.

SMILES | Sm TGR block | Pf growth 96h | Pf growth 48h | SARS PLpro yeast
Cc1ccc(N(CC2CO2)S(=O)(=O)c2ccc([N+](=O)[O-])cc2)cc1 (stereo not drawn) | 31.6µM* | -9.2% | -6.4% | -0.4%
Cc1ccc(O)c(CN2CCN(c3ccccc3)CC2)c1 | 4.2% | 90.5% | 2.62µM* | -0.8%
Cc1ccc2c(C)c(C(=O)N3CCC(c4nc5ccccc5s4)CC3)oc2c1C | 12.6% | · | · | ·
CCOc1cc(C(=O)N/N=C/c2ccoc2)cc(OCC)c1OCC | -18.3% | ? | -8.1% | -1.3%
CCCn1c(CCC(=O)O)ccc1-c1ccc(OC)cc1 | 39.8µM* | 2.8% | ? | ·
COc1cccc(C(=O)C[n+]2cccc3cc(OC)ccc32)c1 | -22.9% | ? | 10.4µM* | -1.4%
CCOC(=O)c1cc2c(nc1C)-c1cc(Cl)cc(Cl)c1OC2O (stereo not drawn) | -1.1% | 4.65µM* | 6.57µM* | -5.0%
O=C(C1=C[C@H](c2ccccc2)C[C@H](OCc2ccc(CO)cc2)O1)N1CCN(Cc2ccccc2)CC1 | 28.2µM* | ? | ? | -0.6%
CN1CCN(Cc2c(O)ccc3occ(C(=O)c4ccccc4)c23)CC1 | -21.2% | 10.9% | ? | 2.5%
CCc1cccc(C)c1NC(=O)c1cc(CN2CCCC2)on1 | -1.4% | · | · | ·
O=C(CSc1nnc(-c2ccc(O)cc2)n1Cc1ccco1)c1cccs1 | 25.1µM* | 9.2%[5.75 µM] | -27.0% | -1.5%
O=C1NC(=O)N(c2ccccc2)C(=O)/C1=C\c1ccc([N+](=O)[O-])s1 | 10µM* | 15.8% | -0.8% | -4.0%
O=C(c1cc2cc(Cl)ccc2[nH]1)N1CCN(C(=O)c2ccco2)CC1 | 15.8µM* | ? | ? | ?
CS(=O)(=O)Nc1ccc(-c2ccc(/C=C3\SC(N)=NC3=O)o2)cc1 | -10.5% | 3.29µM* | -23.0% | 2.3%
CS(=O)(=O)N1CCc2cc(-c3csc(NCC4CCCO4)n3)ccc21 (stereo not drawn) | 15.7% | ? | 9.28µM* | 1.5%
CCOC(=O)CC(NS(=O)(=O)c1cc(-c2cc(C)no2)ccc1C)c1ccc(C)cc1 (stereo not drawn) | -0.9% | · | · | ·
O=C(COC(=O)CCS(=O)(=O)c1ccccc1)Nc1ccccc1 | 8.91µM* | -20.9% | 5.0% | -4.2%
Cc1ccc(OCc2cc(C(=O)N3CCN(CC(=O)NC(C)C)CC3)no2)cn1 | -20.8% | 45.3% | 5.1% | 11.1%
CC(C)(C)[C@H]1C=C(C(=O)N2CCN(Cc3ccc4c(c3)OCO4)CC2)O[C@@H](OCc2ccc(CO)cc2)C1 | 1.2% | ? | 10.4µM* | 0.2%
CCc1ccc(NC(=O)C2CCN(c3cc(C)nc4c(-c5ccc(Cl)cc5)c(C)nn34)CC2)cc1 | 6.4% | · | · | ·
O=C(O)c1cccc(COc2ccccc2Cl)c1 | -4.1% | · | 13.7% | -13.6%
COc1ccccc1C(CNC(=O)c1cc(S(=O)(=O)N2CCOCC2)ccc1C)N1CCCC1 (stereo not drawn) | 5.9% | ? | ? | -5.2%
O=C(CSCc1ccc(Cl)cc1)NCc1ccc2c(c1)OCO2 | 4.8% | -1.0% | -2.8% | ·
CNC(=O)c1cc(S(=O)(=O)Nc2ccc3c(c2)OCO3)ccc1C | -12.5% | 22.3% | 14.5% | -0.9%
CCN1CCOC(=O)C1CC(=O)Nc1cc(Cl)ccc1C (stereo not drawn) | 7.94µM* | · | · | ·
SMILES | Sm TGR block | Pf growth 96h | Pf growth 48h | SARS PLpro yeast
CCOc1ccccc1C(C(=O)NC1CCCC1)N(Cc1ccco1)C(=O)CNC(=O)c1ccco1 (stereo not drawn) | 0.0% | ? | 8.28µM* | 7.6%
O=C(C1CCN(S(=O)(=O)c2ccccc2)CC1)N(CCc1ccccc1)Cc1ccco1 | ? | 28.6% | 13.1µM* | 0.0%
Cc1cc(NC(=O)CSc2nnc(-c3ccc(O)cc3)o2)no1 | -3.3% | ? | 6.57µM* | -1.0%
O=C(COC(=O)c1nn(-c2ccccc2C(F)(F)F)cc1O)c1ccc(OC(F)F)cc1 | -2.8% | 21.7% | 2.7% | 0.0%
CC1CCN(C(=O)c2[nH]cnc2C(=O)Nc2ccc(Cl)cc2)CC1 | 0.0% | ? | 0.0% | -0.8%
COc1ccc(OC)c(-n2c(SCC(=O)N3CCc4ccccc43)nc3c(c2=O)SCC3)c1 | -0.7% | 2.33µM* | ? | 20.7%
CSc1cnc2c(=O)n(C)c(=O)[nH]c2n1 | 0.6% | 8.5% | -1.4% | -8.4%
CCOc1cc(/C=N/NC(=O)C(N)=O)cc(Br)c1O | 50.1µM* | 13.4% | 18.2% | -0.7%
CCOc1ccc(CN2CCN(CCCc3ccccc3)CC2CCO)cc1 (stereo not drawn) | -23.3% | 2.7% | -0.6% | 0.8%
O=C1CC(O)(c2ccccc2)C(c2ccccc2)=C1c1ccccc1 (stereo not drawn) | 1.9% | 11.7µM* | 10.4µM* | -25.1%
C#CCOCCOCCOCCNc1nc(N2CCOCC2)nc(N2CCN(C(=O)CCCCCCCCCCNC(=O)[C@@H]([C@H](C)CC)n3cc(CCCCCN)nn3)CC2)n1 | -27.8% | 0.828µM* | 1.17µM* | -2.3%
O=C(c1cccs1)N1CCN(C(=O)c2cn(-c3ccccc3)nc2-c2ccccc2)CC1 | · | · | · | -3.7%
COc1ccc(S(=O)(=O)N(C)C(C)CCc2ccco2)cc1 (stereo not drawn) | 20µM* | ? | ? | 0.5%
CCc1ccccc1Nc1nc2cc(Cl)c(Cl)cc2nc1-n1nc(C)cc1C | -6.2% | · | · | ·
CC(=O)c1ccc(S(=O)(=O)N(C)C(C)CCc2ccco2)cc1 (stereo not drawn) | 39.8µM* | -33.8% | -47.7% | -0.9%
CCOC(=O)/C(C#N)=C/c1ccc(OCC(=O)Nc2cc(C)ccc2C)c(OC)c1 | 3.5% | ? | 20.3% | 8.5%
O=C(/C=C/c1ccccc1)NC(NC(=S)Nc1cc(Cl)ccc1Cl)C(Cl)(Cl)Cl (stereo not drawn) | -7.5% | 10.4µM* | ? | -0.4%
CC1CN(S(=O)(=O)c2cccc(C(=O)Nc3cc(Cl)ccc3N3CCOCC3)c2)CC(C)O1 (stereo not drawn) | -7.1% | 9.28µM* | 9.28µM* | 3.2%
CCN1CCN(c2cc(N3CCN(C(=O)c4ccco4)CC3)c3c4c(onc24)-c2ccccc2C3=O)CC1 | 7.08µM* | 29.4% | ? | -16.0%
Cc1ccnc(SC2CC(=O)N(c3ccc(C(C)C)cc3)C2=O)n1 (stereo not drawn) | ? | ? | -27.9% | -4.3%
Cc1ccc(NC(=O)C(C)Sc2nc3c(c(=O)[nH]2)CCCC3)cc1Cl (stereo not drawn) | -5.4% | · | · | ·
Cc1cccc(CCNS(=O)(=O)c2ccc3c(c2)NC(=O)CS3)c1 | 0.3% | ? | 14.3% | 3.6%
CC(C)c1nc(N2CCN(C(=O)c3ccco3)CC2)c(C#N)c2c1COC(C)(C)C2 | -12.8% | ? | ? | -2.5%
COc1cccc(/C=N/N2C(=O)CSC2=S)c1O | 5.62µM* | ? | 4.5% | 7.2%
COc1cccc(CNC(=O)CSC2=Nc3ccccc3C3=NC(C)C(=O)N23)c1OC (stereo not drawn) | 12.9% | · | · | ·
SMILES | Sm TGR block | Pf growth 96h | Pf growth 48h | SARS PLpro yeast
CC(C)c1nnc(N2C(=O)c3oc4ccccc4c(=O)c3C2c2ccccc2F)s1 (stereo not drawn) | 0.9% | · | · | ·
CCc1ccc(CNC(=O)CCn2ccc3cc(S(=O)(=O)N4CCCC4)ccc32)cc1 | -5.2% | -25.2% | ? | -10.4%
CCN(CC)CCCNC(=O)c1ccccc1C | 2.2% | · | 5.4% | 3.6%
Cc1cc(C)n(-c2nc3ccccc3nc2N2CCCC2)n1 | -19.4% | -7.2% | · | -9.6%
Nc1nc(N)nc(-c2cc(F)ccc2O)n1 | -34.8% | ? | ? | -0.7%
COC(=O)c1ccc(OC(=O)c2ccccn2)cc1 | 1.2% | · | -0.5% | -10.2%
Cc1ccc(CNC(=O)c2ccc(N3CCCC3)c(NC(=O)Nc3ccc(C)cc3)c2)cc1 | 4.2% | · | · | ·
